The source of these data is PubChem BioAssay (NCATS).

Experiment [1] can be described thus: qHTS of pediatric cancer cell lines to identify multiple opportunities for drug repurposing: Primary screen for LAN-5 cells (AID 1347100). Further: potency means the concentration at half of the fitted maximal effect. An outline of the steps: (§1)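 Cells (500-1,000/well) rested 5 h, then received compounds for 48 h; metabolically active cells were measured by CellTiter-Glo luminescence. Final concentrations spanned up to 46 µM (MIPE, 11-point) or 0.59 nM-46 µM (NPC, 8-point) in primary screens, 11-point in follow-ups.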

The nature of experiment [2]: qHTS of pediatric cancer cell lines to identify multiple opportunities for drug repurposing: Primary screen for BT-12 cells (AID 1347101). Further: nearly all actives have a fitted effect of over 25% in size. Further: potency means the concentration at half of the fitted maximal effect. Put shortly: as §1
On the technique in general: In qHTS, concentration-response curves come from the screen itself.

Experiment [3] can be described thus: qHTS of pediatric cancer cell lines to identify multiple opportunities for drug repurposing: Primary screen for Rh18 cells (AID 1347102). Further: nearly all actives have a fitted effect of over 65% in size. Further: potency means the concentration at half of the fitted maximal effect. An outline of the steps: as §1
Experiment [4] is described as follows: qHTS of pediatric cancer cell lines to identify multiple opportunities for drug repurposing: Primary screen for OHS-50 cells (AID 1347103). Further: nearly all actives have a fitted effect of over 40% in size. Further: potency means the concentration at half of the fitted maximal effect. Put shortly: as §1
The nature of experiment [5]: qHTS of pediatric cancer cell lines to identify multiple opportunities for drug repurposing: Primary screen for RD cells (AID 1347104). Further: nearly all actives have a fitted effect of over 55% in size. Further: potency means the concentration at half of the fitted maximal effect. An outline of the steps:
(§2)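 ATP-based luminescence (CellTiter-Glo) quantifies viability after a 48-hour exposure. Compounds are dosed across 8 or 11 final concentrations; DMSO and 2.3 µM bortezomib serve as controls.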

Experiment [6] in a line: qHTS of pediatric cancer cell lines to identify multiple opportunities for drug repurposing: Primary screen for MG 63 (6-TG R) cells (AID 1347105). Further: nearly all actives have a fitted effect of over 50% in size. Further: potency means the concentration at half of the fitted maximal effect. An outline of the steps:
as §2

Experiment [7] can be described thus: qHTS of pediatric cancer cell lines to identify multiple opportunities for drug repurposing: Primary screen for control Hh wild type fibroblast cells (AID 1347106).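 Further: series mostly up to about 46 µM; a drop in luminescence marks cytotoxicity and a rise apparent proliferation; nearly all actives have a fitted effect of over 55% in size.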 An outline of the steps:
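Viability after 48 h compound treatment at 37C, 500-1,000 cells/well, read as ATP luminescence with CellTiter-Glo. Primary screens used 11-point (MIPE, 0.78 nM-46 µM) or 8-point (NPC, 0.59 nM-46 µM) final concentrations; follow-up screens used 11-point dilutions.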

Experiment [8] can be described thus: qHTS of pediatric cancer cell lines to identify multiple opportunities for drug repurposing: Primary screen for Rh30 cells (AID 1347107). Further: series mostly up to about 46 µM; nearly all actives have a fitted effect of over 75% in size. Put shortly: as §1
A short description of experiment [9]: qHTS of pediatric cancer cell lines to identify multiple opportunities for drug repurposing: Primary screen for Rh41 cells (AID 1347108). Further: nearly all actives have a fitted effect of over 70% in size. Further: potency means the concentration at half of the fitted maximal effect. Put shortly: as §2
The nature of experiment [10]: qHTS of pediatric cancer cell lines to identify multiple opportunities for drug repurposing: Confirmatory screen for NB1643 cells (AID 1347109). Further: potency means the concentration at half of the fitted maximal effect; nearly all actives have a fitted effect of over 45% in size. Put shortly: as §1
A short description of experiment [11]: qHTS of pediatric cancer cell lines to identify multiple opportunities for drug repurposing: Confirmatory screen for A673 cells (AID 1347110).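 Further: potency means the concentration at half of the fitted maximal effect; cells exposed to compound for 48 h before the viability read; nearly all actives have a fitted effect of over 65% in size.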 Put shortly: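 qHTS titration format: primary MIPE 0.78 nM-46 µM (11 pts), NPC 0.59 nM-46 µM; confirmation 11 pts. 48 h, CTG luminescence.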
Experiment [12] is described as follows: qHTS of pediatric cancer cell lines to identify multiple opportunities for drug repurposing: Confirmatory screen for SK-N-MC cells (AID 1347111).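 Further: potency means the concentration at half of the fitted maximal effect; cells exposed to compound for 48 h before the readout; nearly all actives have a fitted effect of over 70% in size.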 An outline of the steps:
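Seed 500-1,000 cells/well; rest 5 h at 37 degrees C. Pin-transfer compounds, 11-point titration. Incubate 48 h. Add CellTiter-Glo, 15 min RT, read luminescence.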

Experiment [13] can be described thus: qHTS of pediatric cancer cell lines to identify multiple opportunities for drug repurposing: Confirmatory screen for BT-12 cells (AID 1347112). Further: potency means the concentration at half of the fitted maximal effect; nearly all actives have a fitted effect of over 55% in size. An outline of the steps:
as §1

The nature of experiment [14]: qHTS of pediatric cancer cell lines to identify multiple opportunities for drug repurposing: Confirmatory screen for LAN-5 cells (AID 1347113). Further: potency means the concentration at half of the fitted maximal effect; nearly all actives have a fitted effect of over 65% in size. An outline of the steps: as §1
Experiment [15] in a line: qHTS of pediatric cancer cell lines to identify multiple opportunities for drug repurposing: Confirmatory screen for DAOY cells (AID 1347114). Further: potency means the concentration at half of the fitted maximal effect; nearly all actives have a fitted effect of over 65% in size. Put shortly:
(§3)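 Viability measured as metabolically active cells via CellTiter-Glo luminescence following 48 hours of compound exposure, 11-point dilutions in confirmatory testing. 500-1,000 cells/well plated 5 hours before dosing; controls were DMSO and 2.3 µM bortezomib.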

The nature of experiment [16]: qHTS of pediatric cancer cell lines to identify multiple opportunities for drug repurposing: Confirmatory screen for NB-EBc1 cells (AID 1347115).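 Further: potency means the concentration at half of the fitted maximal effect; cells exposed to compound for 48 h before the viability read; nearly all actives have a fitted effect of over 45% in size.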 Put shortly:
as §1

Experiment [17] in a line: qHTS of pediatric cancer cell lines to identify multiple opportunities for drug repurposing: Confirmatory screen for SJ-GBM2 cells (AID 1347116). Further: potency means the concentration at half of the fitted maximal effect; nearly all actives have a fitted effect of over 60% in size. An outline of the steps:
as §3

A short description of experiment [18]: qHTS of pediatric cancer cell lines to identify multiple opportunities for drug repurposing: Confirmatory screen for BT-37 cells (AID 1347117). Further: potency means the concentration at half of the fitted maximal effect; nearly all actives have a fitted effect of over 55% in size. An outline of the steps: as §1
Experiment [19] in a line: qHTS of pediatric cancer cell lines to identify multiple opportunities for drug repurposing: Confirmatory screen for TC32 cells (AID 1347118). Put shortly: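 Luminescent CellTiter-Glo read-out of metabolically active TC32 cells after 48 h compound exposure. Primary: MIPE 11-point, 0.78 nM–46 µM; NPC 8-point, 0.59 nM–46 µM. Confirmatory: 11-point dilutions.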
The nature of experiment [20]: qHTS of pediatric cancer cell lines to identify multiple opportunities for drug repurposing: Confirmatory screen for MG 63 (6-TG R) cells (AID 1347119). An outline of the steps: as §1

Values joined by “and” are separate entries in the source; they are usually repeats but may differ in a detail not shown here. Equal values may be shown once. Inconclusive results are not listed. Active and inactive are the calls of the source. The call rests on the fitted dose curve; in most records, active means well fitted curve in the direction sought with a large enough effect; inconclusive means small, poorly fitted or top-dose-only effect, or another doubt; inactive means no such curve, though single readings can be large; an effect the other way counts as inactive or inconclusive.

For the molecule `CCN1CCCC1CNC(=O)c1cc(S(=O)(=O)CC)c(N)cc1OC` (stereo not drawn), the Potency entry in experiment [1], in experiment [2], in experiment [3], in experiment [4], in experiment [5] and in [6] was “inactive” each time. Further, the Potency entry in [7] and in [9] was “inactive” in each case. In addition, the molecule was called inactive in [8].

For the molecule `CCc1cccc2c3c([nH]c12)C(CC)(CC(=O)O)OCC3` (stereo not drawn), the Potency result in experiment [1], in [2], in [3], in experiment [4], in experiment [5] and in [6] was “inactive” throughout. Besides, the Potency result in experiment [7] and in experiment [9] was “inactive” each time. In addition, the molecule was called inactive in experiment [8].

For the molecule `Cc1cn([C@H]2C=C[C@@H](CO)O2)c(=O)[nH]c1=O`, the Potency result in experiment [1], in experiment [2], in experiment [3], in [4], in experiment [5] and in experiment [6] was “inactive” each time. Besides, the Potency result in experiment [7] and in experiment [9] was “inactive” each time. In experiment [8], the outcome was inactive.

As for `NC(=O)OCC(COC(N)=O)c1ccccc1`, the Potency entry in experiment [1], in experiment [2], in [3], in [4], in [5] and in [6] was “inactive” each time. The Potency result in [7] and in experiment [9] was “inactive” throughout. Also, the outcome in experiment [8] was inactive.

Regarding `NCCCCCC(=O)O`, the Potency entry in experiment [1], in [2], in experiment [3], in experiment [4], in [5] and in [6] was “inactive” each time. The Potency entry in [7] and in experiment [9] was “inactive” each time. In addition, the molecule was called inactive in experiment [8].

Consider `COc1ccc(CCN(C)CCCC(C#N)(c2ccc(OC)c(OC)c2)C(C)C)cc1OC` (stereo not drawn), for which the Potency result in experiment [1], in experiment [2], in [3], in [4], in experiment [5] and in experiment [6] was “inactive” throughout. Also, the Potency result in experiment [7] and in experiment [9] was “inactive” each time. For the same molecule, in experiment [8], the result was inactive.

As for `CN1C2CCC1CC(OC(=O)C(CO)c1ccccc1)C2` (stereo not drawn), the Potency entry in experiment [1], in [2], in [3], in experiment [4], in [5] and in [6] was “inactive” throughout. In addition, the Potency result in [7] and in experiment [9] was “inactive” each time. The molecule was classed as inactive in experiment [8].

On to `CC[C@@]1(O)C(=O)OCc2c1cc1n(c2=O)Cc2cc3c(CN(C)C)c(O)ccc3nc2-1`, for which the Potency in [1] was 47.3 nM (active) and 41.8 nM (active); in experiment [2], 309 nM (active) and 1.37 µM (active); in [3], 473 nM (active) and 1.48 µM (active); in [4] it was 27.6 nM (active) and 109 nM (active); in [5] it was 2.66 µM (active) and 4.69 µM (active); in experiment [6], 66.8 nM (active) and 296 nM (active). Further, the Potency was 2.11 µM (active) and 2.64 µM (active) in experiment [9]; 329 nM (active) in [10]; 131 nM (active) in experiment [11]; 46.5 nM (active) in experiment [12]; 3690 nM (active) in experiment [13]; 185 nM (active) in [14]. Moreover, the Potency is 5220 nM (active) in experiment [15]; 92.8 nM (active) in experiment [16]; 1310 nM (active) in experiment [17]; 117 nM (active) in experiment [18]; 58.5 nM (active) in experiment [19]; 329 nM (active) in [20].

On to `CN(C)c1nc(N(C)C)nc(N(C)C)n1`, for which the Potency result in experiment [1], in [2], in [3], in experiment [4], in [5] and in experiment [6] was “inactive” in each case. In addition, the Potency result in experiment [7] and in experiment [9] was “inactive” throughout. Also, the outcome in experiment [8] was inactive.

`Cn1ccc2cc3c(cc21)CCN3C(=O)Nc1cccnc1`: the Potency result in [1], in [2], in experiment [3], in experiment [4], in experiment [5] and in experiment [6] was “inactive” in each case. Besides, the Potency result in [7] and in experiment [9] was “inactive” in each case. Moreover, in experiment [8], the molecule was called inactive.

With `COc1cc2nc(N(C)CCCNC(=O)C3CCCO3)nc(N)c2cc1OC` (stereo not drawn), the Potency entry in experiment [1], in [2], in [3], in experiment [4], in experiment [5] and in [6] was “inactive” each time. Besides, the Potency entry in [7] and in experiment [9] was “inactive” throughout. Moreover, in experiment [8], the outcome was inactive.

Consider `CN(C)CCOC(c1ccccc1)c1ccccc1`, for which the Potency result in [1], in [2], in [3], in experiment [5], in [6] and in experiment [7] was “inactive” throughout. In experiment [9], the Potency result was “inactive”. In experiment [8], the molecule was called inactive.

`NCCc1cnc[nH]1`: the Potency result in experiment [1], in experiment [2], in experiment [3], in experiment [4], in experiment [5] and in experiment [6] was “inactive” throughout. The Potency result in experiment [7] and in [9] was “inactive” in each case. Besides, in experiment [8], the molecule was called inactive.

`C[C@H]1c2cccc(O)c2C(O)=C2C(=O)[C@]3(O)C(O)=C(C(N)=O)C(=O)[C@@H](N(C)C)[C@@H]3[C@@H](O)[C@@H]21`: the Potency entry in experiment [1], in experiment [3], in experiment [4], in experiment [5], in experiment [6] and in experiment [7] was “inactive” each time. In experiment [9], the Potency entry was “inactive”. For the same molecule, in [2], the Potency was 24.3 µM (active). For the same molecule, the outcome in experiment [8] was inactive.

Turning to `COc1ccc2c(c1)c(CC(=O)O)c(C)n2C(=O)c1ccc(Cl)cc1`, the Potency result in experiment [1], in [2], in experiment [3], in [4], in experiment [5] and in experiment [6] was “inactive” in each case. Besides, the Potency result in [7] and in [9] was “inactive” each time. In addition, the result in experiment [8] was inactive.

In the case of `Cn1c(=O)c2[nH]cnc2n(C)c1=O`, the Potency result in experiment [1], in experiment [2], in [3], in [4], in experiment [5] and in experiment [6] was “inactive” each time. Further, the Potency entry in experiment [7] and in experiment [9] was “inactive” throughout. In addition, the outcome in [8] was inactive.

In the case of `CC(=O)OCC(CCn1cnc2cnc(N)nc21)COC(C)=O`, the Potency result in experiment [2], in experiment [3], in [4], in experiment [5], in experiment [6] and in experiment [7] was “inactive” each time. Also, in experiment [9], the Potency entry was “inactive”. Moreover, the call in experiment [8] was inactive.

In the case of `O=c1[nH]cc(F)c(=O)[nH]1`, the Potency in [1] was 7.43 µM (active). For the same molecule, the Potency result in experiment [3], in experiment [4], in experiment [5], in experiment [6], in experiment [7] and in [9] was “inactive” throughout. The molecule was classed as inactive in experiment [8].

Consider `Cc1ccc(C(=O)Nc2ccc(S(=O)(=O)O)c3cc(S(=O)(=O)O)cc(S(=O)(=O)O)c23)cc1NC(=O)c1cccc(NC(=O)Nc2cccc(C(=O)Nc3cc(C(=O)Nc4ccc(S(=O)(=O)O)c5cc(S(=O)(=O)O)cc(S(=O)(=O)O)c45)ccc3C)c2)c1`, for which the Potency result in experiment [2], in experiment [3], in [4], in experiment [5], in experiment [6] and in [7] was “inactive” each time. Further, in experiment [9], the Potency result is “inactive”. The result in experiment [8] was inactive.

For `COc1cc2nc(N3CCN(C(=O)c4ccco4)CC3)nc(N)c2cc1OC`, the Potency in experiment [1] is 14.8 µM (active); in [2] it was 9.53 µM (active); in [5] it was 29.6 µM (active). Moreover, the Potency result in [6], in experiment [7] and in [9] was “inactive” throughout. The call in experiment [8] was inactive.
